Laboratory results reported in publication PMC7862700, “An all-to-all approach to the identification of sequence-specific readers for epigenetic DNA modifications on cytosine”.

How the values were obtained:
Assay in all cases: DAPPL (digital affinity profiling via proximity ligation, sequencing); 10 mM Tris-HCl pH 7.5, 50 mM NaCl, 1 mM DTT, 4% glycerol, room temperature, 30 min; GST-TFs on glutathione beads, 16-mer random dsDNA library, 0.1% formaldehyde crosslink after washing; high values mean tight binding
Details in all cases: protein: recombinant; tags: N-terminal GST; dsDNA, one strand shown
ERF = molecular target: T1, ERF (Homo sapiens, UniProt P50548 1-548)
T1 sequence: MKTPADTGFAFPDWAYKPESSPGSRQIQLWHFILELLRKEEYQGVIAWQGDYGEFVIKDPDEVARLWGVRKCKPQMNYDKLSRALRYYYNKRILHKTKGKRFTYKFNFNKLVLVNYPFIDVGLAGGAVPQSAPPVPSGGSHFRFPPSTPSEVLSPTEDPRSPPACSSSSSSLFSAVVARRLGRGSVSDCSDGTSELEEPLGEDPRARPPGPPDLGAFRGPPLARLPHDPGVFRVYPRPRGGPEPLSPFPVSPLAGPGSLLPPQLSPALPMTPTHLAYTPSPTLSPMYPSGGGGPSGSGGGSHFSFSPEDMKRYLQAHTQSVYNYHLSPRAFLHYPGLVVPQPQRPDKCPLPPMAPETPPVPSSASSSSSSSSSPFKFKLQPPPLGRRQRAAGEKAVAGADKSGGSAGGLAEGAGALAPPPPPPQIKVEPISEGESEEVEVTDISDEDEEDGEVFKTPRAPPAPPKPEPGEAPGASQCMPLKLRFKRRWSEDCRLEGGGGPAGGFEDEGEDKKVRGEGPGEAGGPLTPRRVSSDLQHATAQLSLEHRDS
Method in brief: (§1)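 After expression in yeast as GST fusions, human transcription factors were bound to glutathione beads, DNA-barcoded and mixed with a tag-only sample. The pools were incubated with 200 nmole of a 16-mer random double-stranded DNA library in Tris/NaCl/DTT/glycerol buffer (30 min, room temperature), washed and crosslinked with 0.1% formaldehyde. Proximity ligation with BsaI/T4 ligase ran for 1 h at 37 °C, before PCR amplification and sequencing on an Illumina NextSeq500. Binding signal is a hexamer's read frequency for a factor divided by its frequency for the tag-only sample.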

ETV3L = molecular target: T2, ETV3L (Homo sapiens, UniProt Q6ZN32 1-361)
T2 sequence: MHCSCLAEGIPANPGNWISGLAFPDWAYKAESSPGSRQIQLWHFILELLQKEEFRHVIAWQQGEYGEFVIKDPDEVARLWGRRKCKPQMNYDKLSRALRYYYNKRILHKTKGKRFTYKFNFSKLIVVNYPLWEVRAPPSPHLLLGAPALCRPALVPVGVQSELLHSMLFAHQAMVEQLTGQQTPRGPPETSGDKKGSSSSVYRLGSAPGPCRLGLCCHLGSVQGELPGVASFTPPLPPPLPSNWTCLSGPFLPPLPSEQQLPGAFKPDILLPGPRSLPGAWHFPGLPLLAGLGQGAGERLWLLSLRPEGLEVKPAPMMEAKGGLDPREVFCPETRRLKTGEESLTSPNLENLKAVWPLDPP
Method in brief: as §1

ETS2 = molecular target: T3, ETS2 (Homo sapiens, UniProt P15036 1-469)
T3 sequence: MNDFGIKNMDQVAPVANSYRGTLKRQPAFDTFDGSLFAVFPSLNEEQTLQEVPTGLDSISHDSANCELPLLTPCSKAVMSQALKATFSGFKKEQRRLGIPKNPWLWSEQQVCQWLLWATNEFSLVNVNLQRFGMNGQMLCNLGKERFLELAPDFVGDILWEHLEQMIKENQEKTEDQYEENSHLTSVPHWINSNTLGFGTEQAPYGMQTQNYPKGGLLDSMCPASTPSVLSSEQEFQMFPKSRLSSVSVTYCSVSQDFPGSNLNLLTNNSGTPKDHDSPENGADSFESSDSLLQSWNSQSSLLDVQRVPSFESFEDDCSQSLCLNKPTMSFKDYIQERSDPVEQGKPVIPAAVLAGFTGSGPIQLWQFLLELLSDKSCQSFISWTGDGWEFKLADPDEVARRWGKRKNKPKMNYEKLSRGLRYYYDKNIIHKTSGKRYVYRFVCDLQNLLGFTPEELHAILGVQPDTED
Method in brief: as §1

SPDEF = molecular target: T4, SPDEF (Homo sapiens, UniProt O95238 1-335)
T4 sequence: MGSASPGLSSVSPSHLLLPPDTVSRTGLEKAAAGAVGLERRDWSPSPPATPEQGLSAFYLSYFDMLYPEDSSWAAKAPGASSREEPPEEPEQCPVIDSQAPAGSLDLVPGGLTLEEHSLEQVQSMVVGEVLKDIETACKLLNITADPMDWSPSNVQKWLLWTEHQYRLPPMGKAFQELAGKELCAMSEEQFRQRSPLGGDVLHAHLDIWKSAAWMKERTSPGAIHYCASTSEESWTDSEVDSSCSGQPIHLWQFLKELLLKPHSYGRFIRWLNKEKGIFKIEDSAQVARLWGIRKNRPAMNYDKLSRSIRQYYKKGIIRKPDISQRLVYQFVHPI
Method in brief: as §1

ETV7 = molecular target: T5, ETV7 (Homo sapiens, UniProt Q9Y603 1-341)
T5 sequence: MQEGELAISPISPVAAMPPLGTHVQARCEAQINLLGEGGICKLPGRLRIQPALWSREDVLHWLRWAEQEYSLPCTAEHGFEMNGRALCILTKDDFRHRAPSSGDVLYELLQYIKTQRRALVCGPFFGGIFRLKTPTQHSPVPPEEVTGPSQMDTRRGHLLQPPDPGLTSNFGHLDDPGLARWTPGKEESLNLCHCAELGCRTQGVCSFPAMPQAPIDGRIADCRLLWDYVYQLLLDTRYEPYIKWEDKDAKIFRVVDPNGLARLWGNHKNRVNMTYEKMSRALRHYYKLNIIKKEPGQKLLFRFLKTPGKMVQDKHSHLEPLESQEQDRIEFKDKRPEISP
Method in brief: as §1

ELF5 = molecular target: T6, ELF5 (Homo sapiens, UniProt Q9UKW6-2 1-255)
T6 sequence: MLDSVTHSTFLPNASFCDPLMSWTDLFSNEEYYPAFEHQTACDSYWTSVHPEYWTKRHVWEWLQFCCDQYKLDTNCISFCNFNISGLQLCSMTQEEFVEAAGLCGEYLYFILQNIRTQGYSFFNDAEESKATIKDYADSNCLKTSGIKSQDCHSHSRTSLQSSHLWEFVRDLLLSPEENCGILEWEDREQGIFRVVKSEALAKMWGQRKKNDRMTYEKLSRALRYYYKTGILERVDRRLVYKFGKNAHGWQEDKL
Method in brief: as §1

ETV3 = molecular target: T7, ETV3 (Homo sapiens, UniProt P41162-2 1-143)
T7 sequence: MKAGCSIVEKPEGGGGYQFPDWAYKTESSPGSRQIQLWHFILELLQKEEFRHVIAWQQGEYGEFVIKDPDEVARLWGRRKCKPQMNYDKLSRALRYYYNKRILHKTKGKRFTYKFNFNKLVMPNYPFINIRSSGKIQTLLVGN
Method in brief: as §1

ETV6 = ETV6 (Homo sapiens, UniProt P41212 1-452)
ETV6, sequence (P41212 whole entry): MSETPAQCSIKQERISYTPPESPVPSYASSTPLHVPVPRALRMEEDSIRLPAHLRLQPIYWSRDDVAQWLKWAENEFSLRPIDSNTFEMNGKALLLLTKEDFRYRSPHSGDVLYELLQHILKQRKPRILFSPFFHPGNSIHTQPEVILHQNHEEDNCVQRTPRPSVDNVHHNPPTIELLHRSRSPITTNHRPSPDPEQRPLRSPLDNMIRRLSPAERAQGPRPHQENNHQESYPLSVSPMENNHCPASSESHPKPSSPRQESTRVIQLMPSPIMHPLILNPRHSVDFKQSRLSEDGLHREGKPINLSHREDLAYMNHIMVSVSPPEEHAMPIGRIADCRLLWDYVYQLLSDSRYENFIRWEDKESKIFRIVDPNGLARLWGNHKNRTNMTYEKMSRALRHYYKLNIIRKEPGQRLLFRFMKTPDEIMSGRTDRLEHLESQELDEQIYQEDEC
Method in brief: as §1

Row | Sequence | binding signal (ERF) | binding signal (ETV3L) | binding signal (ETS2) | binding signal (SPDEF) | binding signal (ETV7) | binding signal (ELF5) | binding signal (ETV3) | binding signal (ETV6)
1 | AAGTCT | 1.25 fold enrichment (6-mer frequency, TF over GST control) | 1.14 fold enrichment (6-mer frequency, TF over GST control) | 1.21 fold enrichment (6-mer frequency, TF over GST control) | 1.13 fold enrichment (6-mer frequency, TF over GST control) | 1.15 fold enrichment (6-mer frequency, TF over GST control) | 1.23 fold enrichment (6-mer frequency, TF over GST control) | 1.21 fold enrichment (6-mer frequency, TF over GST control) | 1.14 fold enrichment (6-mer frequency, TF over GST control)
2 | CCGACC | 1.59 fold enrichment (6-mer frequency, TF over GST control) | 1.67 fold enrichment (6-mer frequency, TF over GST control) | 1.49 fold enrichment (6-mer frequency, TF over GST control) | 1.54 fold enrichment (6-mer frequency, TF over GST control) | 1.55 fold enrichment (6-mer frequency, TF over GST control) | 1.48 fold enrichment (6-mer frequency, TF over GST control) | 1.46 fold enrichment (6-mer frequency, TF over GST control) | 1.67 fold enrichment (6-mer frequency, TF over GST control)
3 | AACCAA | 1.25 fold enrichment (6-mer frequency, TF over GST control) | 1.15 fold enrichment (6-mer frequency, TF over GST control) | 1.23 fold enrichment (6-mer frequency, TF over GST control) | 1.21 fold enrichment (6-mer frequency, TF over GST control) | 1.2 fold enrichment (6-mer frequency, TF over GST control) | 1.16 fold enrichment (6-mer frequency, TF over GST control) | 1.18 fold enrichment (6-mer frequency, TF over GST control) | 1.29 fold enrichment (6-mer frequency, TF over GST control)
4 | CAATAT | 1.28 fold enrichment (6-mer frequency, TF over GST control) | 1.26 fold enrichment (6-mer frequency, TF over GST control) | 1.28 fold enrichment (6-mer frequency, TF over GST control) | 1.34 fold enrichment (6-mer frequency, TF over GST control) | 1.27 fold enrichment (6-mer frequency, TF over GST control) | 1.2 fold enrichment (6-mer frequency, TF over GST control) | 1.33 fold enrichment (6-mer frequency, TF over GST control) | 1.23 fold enrichment (6-mer frequency, TF over GST control)
5 | TTCAAG | 1.27 fold enrichment (6-mer frequency, TF over GST control) | 1.31 fold enrichment (6-mer frequency, TF over GST control) | 1.21 fold enrichment (6-mer frequency, TF over GST control) | 1.31 fold enrichment (6-mer frequency, TF over GST control) | 1.28 fold enrichment (6-mer frequency, TF over GST control) | 1.18 fold enrichment (6-mer frequency, TF over GST control) | 1.42 fold enrichment (6-mer frequency, TF over GST control) | 1.26 fold enrichment (6-mer frequency, TF over GST control)
6 | TAGTTC | 1.29 fold enrichment (6-mer frequency, TF over GST control) | 1.44 fold enrichment (6-mer frequency, TF over GST control) | 1.43 fold enrichment (6-mer frequency, TF over GST control) | 1.5 fold enrichment (6-mer frequency, TF over GST control) | 1.31 fold enrichment (6-mer frequency, TF over GST control) | 1.41 fold enrichment (6-mer frequency, TF over GST control) | 1.49 fold enrichment (6-mer frequency, TF over GST control) | 1.41 fold enrichment (6-mer frequency, TF over GST control)
7 | TATTTT | 1.19 fold enrichment (6-mer frequency, TF over GST control) | 1.41 fold enrichment (6-mer frequency, TF over GST control) | 1.35 fold enrichment (6-mer frequency, TF over GST control) | 1.24 fold enrichment (6-mer frequency, TF over GST control) | 1.49 fold enrichment (6-mer frequency, TF over GST control) | 1.29 fold enrichment (6-mer frequency, TF over GST control) | 1.39 fold enrichment (6-mer frequency, TF over GST control) | 1.36 fold enrichment (6-mer frequency, TF over GST control)
